Rows were chosen to be rich in hits. Some 9.3% of all compounds tested hit in one or more screens of this group.
FLuc counter: firefly luciferase modulation, counter-screen for miR-21 project; Potency, µM (titrated, usually from 57.5 µM), usual class: inhibitors; P08659; purified FLuc, Km substrates, luminescence inhibition; 360,000 compounds, 6.9% hits; AID 588342; further: nearly all actives have a fitted effect of over 55% in size
Target sequence (P08659 whole entry, looked up): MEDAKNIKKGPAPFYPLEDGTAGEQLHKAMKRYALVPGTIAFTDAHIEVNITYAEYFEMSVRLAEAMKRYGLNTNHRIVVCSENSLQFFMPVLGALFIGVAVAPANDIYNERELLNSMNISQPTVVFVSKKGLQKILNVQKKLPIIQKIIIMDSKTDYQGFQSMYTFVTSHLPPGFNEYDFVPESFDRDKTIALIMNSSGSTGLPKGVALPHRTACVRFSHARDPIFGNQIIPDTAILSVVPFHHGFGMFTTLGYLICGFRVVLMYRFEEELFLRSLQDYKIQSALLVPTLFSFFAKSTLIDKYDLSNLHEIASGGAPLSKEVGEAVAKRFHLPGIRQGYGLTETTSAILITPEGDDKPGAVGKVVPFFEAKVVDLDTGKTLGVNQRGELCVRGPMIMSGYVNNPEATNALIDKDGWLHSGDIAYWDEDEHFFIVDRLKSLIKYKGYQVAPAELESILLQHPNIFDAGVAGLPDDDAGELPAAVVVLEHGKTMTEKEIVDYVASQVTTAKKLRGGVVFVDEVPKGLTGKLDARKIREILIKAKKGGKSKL
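Biochemical qHTS of compounds, final roughly 60 µM downward over six points, against 10 nM purified firefly luciferase using Km concentrations of substrates (10 uM D-luciferin, 10 uM ATP) in Tris acetate pH 7.5 buffer; luminescence output.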
Rab9 prom act: activators of Rab9 promoter; 320,000 compounds, 2.8% hits; AID 485297; Potency, µM (series often up to 9.22 µM), most hits filed as activators; Huh7 Rab9 promoter-luciferase reporter, luminescence, 24 h; further: nearly all actives have a fitted effect of over 60% in size
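Rab9 promoter-driven luciferase in stably transfected Huh7 cells; 1500 cells/well rested 2 h, exposed to compound in DMSO for 24 h at 37 °C, 5% CO2. Luminescence read 10 min after adding luciferase reagent at ambient temperature.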
NPC1 prom act: activates the NPC1 promoter; Potency, µM (highest dose often 9.22 µM), actives largely listed as activators; Huh7 NPC1 promoter luciferase reporter, 24 h; 320,000 compounds, 2.4% hits; further: nearly all actives have a fitted effect of over 60% in size
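Stable NPC1-promoter luciferase Huh7 line; cpd (DMSO) 24 h, 37 °C, 5% CO2; Amplite luciferase reagent 10 min RT; luminescence readout. qHTS format.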
ELG1 DNA repair: inhibitors of ELG1-dependent DNA repair in HEK293T cells. HEK293T ELG1-luciferase reporter, luminescence, 16 h; DNA damage induced by 5-fluorouridine. Potency, µM (top dose mostly 46.1 µM), hits mostly inhibitors. 330,000 compounds, 2.3% hits. AID 504467; further: nearly all actives have a fitted effect of over 55% in size
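Reporter activity after DNA damage by 5-fluorouridine is monitored. Compound-treated cells incubate 16 hr at 37 °C, then ONE-Glo is added for 30 min before luminescence reading.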
ELG1 genotox: inducers of genotoxicity in HEK293T ELG1-luciferase cells; HEK293T ELG1-luciferase reporter, luminescence, 16 h; Potency, µM (doses to about 46 µM), actives largely listed as activators; 330,000 compounds, 1.3% hits; AID 504466; further: nearly all actives have a fitted effect of over 60% in size
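ELG1-luciferase HEK293T cells, 2,000/well; compound pinned in; 16 hr, 37 °C, 5% CO2; ONE-Glo, 30 min RT; luminescence on CCD imager.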
SMN2 splice up: SMN2 splice variant enhancement. Potency, µM (series often up to 46.1 µM), hits mostly activators. AID 1458. HEK293 SMN2-luciferase splicing reporter, luminescence, 30-36 h. 210,000 compounds, 2.8% hits; further: nearly all actives have a fitted effect of over 55% in size
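HEK293 cells carry an SMN2 minigene-luciferase reporter in which exon 7 inclusion puts luciferase in frame. Cells were seeded at 2000 cells/well, attached for 10-12 hours, then exposed to compounds for 30-36 hours at 37C before ONE-Glo luminescence.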
Hits are given with their value; - = inactive; ? = inconclusive; . = no result given; [ ] = remark or other dose. The call rests on the fitted dose curve; in most records, active means well fitted curve in the direction sought with a large enough effect; inconclusive means small, poorly fitted or top-dose-only effect, or another doubt; inactive means no such curve, though single readings can be large; an effect the other way counts as inactive or inconclusive.

SMILES	FLuc counter	Rab9 prom act	NPC1 prom act	ELG1 DNA repair	ELG1 genotox	SMN2 splice up
O=C(Nc1cccnc1)c1cc2c(s1)-c1ccccc1OC2	?	-	-	?	-	.
CC(=O)Nc1ccc(NC(=O)/C=C/c2ccc(Cl)cc2)cc1	-	-	-	?	-	.
CSc1ncc(-c2ccc(Cl)cc2)[nH]1	9.5µM	3.2µM	3.2µM	?	?	.
COc1ccccc1N1CCN(C(=O)C2C3C=CC4(CN(Cc5ccccc5Cl)C(=O)C24)O3)CC1 (configuration not stated)	-	-	-	-	-	-
COc1ccc(-c2cc(C(=O)Nc3cccc(Cl)c3)no2)cc1	0.76µM	1.1µM	1µM	?	1.8µM	.
COc1ccc(C2=NN(CN3C(=O)C(=O)c4ccccc43)C(c3ccc(OC)cc3)C2)cc1 (configuration not stated)	?	3.55µM	?	?	?	10µM
CCOC(=O)CSc1ccc(-c2nc3ccccc3[nH]2)cn1	12µM	-	-	-	-	.
COc1cc([N+](=O)[O-])ccc1NC(=O)Cn1ccsc1=N	-	-	-	-	-	.
CCc1nnc(NC(=O)CC(=O)Nc2ccccc2C(=O)O)s1	15µM	?	-	?	-	-
CC1CCCCC1NC(=O)Cn1[nH]c(=O)c2ccccc2c1=O (configuration not stated)	-	-	-	-	-	-
COCCCN(C(=O)c1ccco1)c1nc(-c2cc(OC)ccc2OC)cs1	-	-	-	?	-	-
CCC1CCCCN1Cc1c(O)ccc2c(=O)c(-c3ccccc3)coc12 (configuration not stated)	-	-	-	?	-	.
Fc1ccc(-n2c(-c3ccc4ccccc4n3)n[nH]c2=S)cc1Cl	-	-	-	-	-	-
CCOC(=O)c1ccc(Nc2nc(N)c3cc(OC)c(OC)cc3n2)cc1	7.6µM	-	-	-	-	-
Clc1cccc(OCc2nc(-c3ccncc3)no2)c1	-	-	-	?	-	-
O=C(Nc1cccnc1Cl)c1cc2c(s1)-c1ccccc1OC2	?	?	?	-	-	.
O=C(Nn1nnnc1Nc1ccccc1)C12CC3CC(CC(C3)C1)C2	-	-	-	?	-	22µM
O=C(Nc1cccc([N+](=O)[O-])c1)c1cc2ccccc2cc1O	0.95µM	-	-	?	-	.
CCOC(=O)N1CCN(C(=O)c2ccc3nc(SCc4ccc(F)cc4)n(C)c3c2)CC1	-	-	-	13µM	-	-
COc1cc(C(=O)NNC(=O)c2cc(=O)[nH]c3ccccc23)cc(OC)c1OC	-	-	-	-	-	.
Cc1ccc(C(=O)NNC(=O)c2ccccc2)cc1S(=O)(=O)N1CCCCC1	21µM	-	-	-	-	.
Cc1ccc(C(=O)OCC(=O)NCCC2=CCCCC2)s1	-	-	-	?	-	-
O=C(NC12CC3CC(CC(C3)C1)C2)C1CC(=O)N(c2ccc(Br)cc2)C1 (configuration not stated)	-	-	-	?	-	-
Cc1cccc(NS(=O)(=O)c2ccc(NC(=O)CN(c3cc([N+](=O)[O-])ccc3C)S(C)(=O)=O)cc2)c1	-	-	-	-	-	-
S=C(N=Nc1ccccc1)NNc1ccccc1	19µM	-	-	?	-	?
SMILES	FLuc counter	Rab9 prom act	NPC1 prom act	ELG1 DNA repair	ELG1 genotox	SMN2 splice up
CC1c2cc3c(cc2CCN1CC(=O)Nc1ccc(S(=O)(=O)N2CCCC2)cc1)OCCCO3 (configuration not stated)	-	-	-	?	-	.
COC(=O)CC1(C(=O)OC)Oc2ccc(Br)cc2C(=O)N1c1cc(Cl)cc(Cl)c1 (configuration not stated)	-	-	-	?	-	.
O=C(NCCCNC(=O)c1ccco1)c1ccc(F)cc1	-	-	-	-	-	.
O=C(Nc1cc(F)c(Br)cc1F)c1ccc(Cl)cc1	2.7µM	1.8µM	2.2µM	?	?	.
CN(C)c1ccc(C=NCCC2(O)CCOC(C)(C)C2)cc1 (configuration not stated)	-	-	-	-	-	-
CC(NC(=O)COc1ccccc1)C(=O)NCc1ccc(S(N)(=O)=O)cc1 (configuration not stated)	.	.	.	-	-	.
COc1cccc2c1nc(C)c1cc(C)oc12	21µM	-	-	?	?	?
CCCN(CCC)CCCNC(=O)CS(=O)Cc1nc(-c2ccc(OC)c(OC)c2)oc1C (configuration not stated)	-	-	-	-	-	-
Cc1c(NC(=O)/C(C#N)=C/c2ccc(-c3ccc(Cl)c(Cl)c3)o2)c(=O)n(-c2ccccc2)n1C	-	-	-	20.6µM	-	-
COc1cc(OC)c(NC(=O)CCc2nc(-c3ccc(C)cc3)no2)cc1Cl	21µM	-	-	-	-	-
COc1cccc(NC(=O)CSc2nnc(NC(=O)c3ccco3)s2)c1	24µM	-	-	?	-	.
CC1CC(C)CN(C(=O)CNC(=O)c2sc3ccccc3c2Cl)C1 (configuration not stated)	?	-	-	-	-	.
CCCC(=O)Nc1sc2c(c1C#N)CCCCC2	9.53µM	2.82µM	3.16µM	?	?	11.2µM
COc1ccccc1CNC(=O)c1ccc(NS(=O)(=O)c2c(C)noc2C)cc1	-	-	-	-	-	-
NS(=O)(=O)c1ccc(CCNC(=O)CSc2ccc(Cl)cc2Cl)cc1	-	-	-	-	-	.
Clc1ccccc1/C=N/Nc1cc(N2CCOCC2)ncn1	?	?	?	?	-	.
O=C(Nc1ccccc1Cl)c1ccc(Cl)cc1Cl	13.5µM	-	-	?	-	-
Cc1cc(C)cc(NC(=O)N2c3ccccc3NC(=O)CC2C)c1 (configuration not stated)	-	-	-	-	-	.
Cc1ccc(C(=O)NCC(=O)OC(C)C(=O)NCCC2=CCCCC2)cc1C (configuration not stated)	-	-	-	-	-	-
CCOC(=O)CCC(=O)Nc1ccc(S(=O)(=O)N2CCCC2)cc1	-	-	-	-	-	-
COc1ccc(/C=N/NC(=O)c2ccc(Br)cc2)c(OC)c1	15µM	-	-	-	-	-
Clc1cc(Cl)c(OCc2nc(-c3ccccn3)no2)cc1Cl	1.3µM	0.71µM	1.1µM	?	?	11µM
C/C(=N\NC(=O)c1cccs1)c1ccncc1	.	-	-	?	-	.
COc1cccc(NC(=O)c2ccc(NC(=O)C(C)C)cc2)c1	11µM	?	?	?	?	.
CCOC(=O)Cc1csc(N)n1	-	-	-	-	-	-
SMILES	FLuc counter	Rab9 prom act	NPC1 prom act	ELG1 DNA repair	ELG1 genotox	SMN2 splice up
CC(=O)N(C)c1nc(-c2ccc(Cl)cc2)cs1	?	3.55µM	?	?	-	-
Cc1ccc(NC(=O)CS(=O)(=O)c2nc(-c3ccc(C)cc3)cn2-c2ccc(C)cc2)cc1	?	.	.	.	.	18µM
N#CC1=C(Nc2ccccc2Cl)SC(c2ccccc2O)NC1=O (configuration not stated)	?	-[1.84 µM]	-	?	-	.
NC(=O)c1ccccc1NC(=O)COc1ccc(Cl)cc1	17µM	?	3.2µM	?	?	.
C=CCC1c2cccc(C(=O)O)c2C(=O)N1c1ccc(Cl)cc1 (configuration not stated)	-	-	-	-	-	-
CCn1c(SCC(=O)N/N=C/C(C)=C\c2ccco2)nnc1-c1ccccc1	13µM	-	-	-	-	-
COc1cccc(C(=O)c2sc(NC(C)C)nc2N)c1	-	-	-	21µM	-	20µM

Assay outcomes: PubChem, National Center for Advancing Translational Sciences (NCATS)
